# Entries with a potency or affinity are not part of this list. Activity calls are given as the source filed them.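 The calls were made as follows: active = every repeat run showing a signal drop whose fitted half-maximal concentration is at most twice the top tested concentration; inconclusive = repeat runs disagree, or flat partial drop, or poor fit; inactive = the rest.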
# Experiment: general mammalian cell viability loss – activator set, cherry-pick, cytotoxicity control for miR-122 modulator project, dose response (AID 720690);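 also: 0% = neutral control wells and -100% = MG132 cytotoxic control wells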
# Conditions: HEK293T viability, CellTiter-Glo luminescence, 48 h; series mostly up to 26 µM; activity change, negative = cytotoxicity: at the top concentration
row,Structure (SMILES),"activity change, negative = cytotoxicity"
1,COc1cccc(CNC(=O)C[C@@H]2CC[C@@H]3[C@@H](COc4ccc(NC(C)=O)cc4C(=O)N3C)O2)c1,-15.2% (inactive)
2,CCN(C[C@H]1[C@@H](c2ccccc2)[C@@H](CO)N1C(=O)COC)S(C)(=O)=O,-9.87% (inactive)
3,COC(=O)C[C@H]1CC[C@@H]2[C@@H](COc3ccc(NC(=O)c4ccc(F)c(F)c4)cc3C(=O)N2C)O1,-4.61% (inactive)
4,CCCCNC(=O)Nc1nnc(-c2ccc(OCC)cc2)o1,7.89% (inactive)
5,C[C@@H]1CN([C@@H](C)CO)C(=O)c2cc(NS(=O)(=O)c3ccc(F)cc3)ccc2O[C@@H]1CN(C)Cc1ccc(-c2ccccc2)cc1,-22.7% (inactive)
6,C[C@H]1CN([C@@H](C)CO)S(=O)(=O)c2ccc(-c3ccc(C(=O)N(C)C)cc3)cc2O[C@H]1CN(C)C(=O)C1CCC1,5.13% (inactive)
7,CNC(=O)C[C@@H]1CC[C@@H]2[C@@H](COc3ccc(NC(=O)Nc4ccc(F)c(F)c4)cc3C(=O)N2C)O1,15.3% (inactive)
8,CN1C(=O)c2cc(NC(=O)c3cccc(F)c3)ccc2OC[C@@H]2O[C@@H](CC(=O)O)CC[C@H]21,-11.6% [at 23.5 µM] (inactive)
9,CN1C(=O)c2cc(NC(=O)c3ccccc3F)ccc2OC[C@H]2O[C@@H](CC(=O)NCc3ccc4c(c3)OCO4)CC[C@@H]21,-4.16% (inactive)
10,O=C(NCC(c1cccnc1)N1CCOCC1)NC1CCCCC1 (stereo unspecified),0.711% (inactive)
11,COC(=O)C[C@@H]1CC[C@H]2[C@@H](COc3ccc(NC(=O)c4ccc(F)c(F)c4)cc3C(=O)N2C)O1,-15.5% (inactive)
12,CN(C)C(=O)c1ccc(NC(=O)c2cc(-n3cnnc3)ccc2Cl)cc1,0.004% (inactive)
13,CCNC(=O)C[C@H]1CC[C@H]2[C@H](COc3ccc(NS(C)(=O)=O)cc3C(=O)N2C)O1,-1.77% (inactive)
14,COc1ccc(CN2CCN(Cc3cccn3-c3ncccn3)CC2CCO)c(C)c1C (stereo unspecified),5.96% (inactive)
15,CN1C(=O)c2cc(NC(=O)Cc3ccccc3)ccc2OC[C@@H]2O[C@@H](CC(=O)O)CC[C@H]21,-1.92% [at 23.5 µM] (inactive)
16,CCCC(=O)Nc1ccc2c(c1)C(=O)N(C)[C@@H]1CC[C@H](CC(=O)NCCN3CCCCC3)O[C@H]1CO2,-17.2% (inactive)
17,O=C(Cn1c(=O)c2ccccc2n(CC(=O)N2CCCCC2)c1=O)N1CCCCC1,-30.5% (inactive)
18,O=C(CN1CCN(c2nc(-c3ccccc3)cs2)CC1)Nc1ccc2c(c1)OCO2,-17.8% (inactive)

row,Structure (SMILES),"activity change, negative = cytotoxicity"
1,O=C(c1cccc(F)c1)N1C[C@@H]2[C@H](c3ccccc31)[C@H](CO)N2C(=O)Cc1ccccc1,-12.1% (inactive)
2,Cc1ccc(-c2noc(CCC(=O)Nc3ccccc3C)n2)cc1,1.33% (inactive)
3,CNC(=O)C[C@@H]1CC[C@@H]2[C@H](COc3ccc(NC(=O)Nc4ccc(Cl)cc4)cc3C(=O)N2C)O1,2.54% (inactive)
4,CCC(=O)N1[C@H](CO)[C@H](c2ccccc2)[C@@H]1CN(CC)C(=O)c1ccccc1,-4.96% [at 23.5 µM] (inactive)
5,CN1C(=O)c2cc(NS(=O)(=O)c3cccc(F)c3)ccc2OC[C@H]2O[C@@H](CC(=O)NCCN3CCCCC3)CC[C@H]21,-0.413% [at 23.5 µM] (inactive)
6,CSc1cccc(NS(=O)(=O)c2ccccc2)c1,-0.1% (inactive)
7,COCC(=O)Nc1ccc2c(c1)C(=O)N(C)[C@@H]1CC[C@@H](CC(=O)NCCCN(C)C)O[C@@H]1CO2,-23.2% (inactive)
8,CCCNC(=O)C[C@H]1CC[C@@H]2[C@H](COc3ccc(NC(=O)c4cc(F)cc(F)c4)cc3C(=O)N2C)O1,-1.48% (inactive)
9,CO[C@@H]1CN(C)C(=O)c2ccc(NC(=O)c3nc4ccccc4s3)cc2OC[C@H](C)N(Cc2cccnc2)C[C@H]1C,-2.46% (inactive)
10,COC(=O)C[C@H]1CC[C@@H]2[C@H](COc3ccc(NC(=O)c4cccs4)cc3C(=O)N2C)O1,-2.48% (inactive)
11,CN1C(=O)c2cc(NC(=O)Nc3ccccc3F)ccc2OC[C@@H]2O[C@@H](CC(=O)NCc3ccc(-c4ccccc4)cc3)CC[C@H]21,-12.3% (inactive)
12,COc1ccc(OC)c(Nc2cc(C)nc3ccc(C)cc23)c1,-11.7% (inactive)
13,CN1C(=O)c2cc(NC(=O)c3ccc4c(c3)OCO4)ccc2OC[C@@H]2O[C@@H](CC(=O)O)CC[C@@H]21,-26.2% (inactive)
14,CCc1nc2sc(C)c(C)c2c(=O)n1CCO,3.22% (inactive)
15,COc1nnc(-c2ccc(N3CCOCC3)c(NC(=O)c3ccccc3)c2)c2ccccc12,4.67% (inactive)
16,C/C=C/c1ccc([C@H]2[C@@H](CO)N(C(=O)C3CC3)[C@H]2CNC(=O)NC(C)C)cc1,0.786% (inactive)
17,COc1cccc(COc2cc3ccccc3nc2C)c1,-37.7% (inactive)
18,CC(=O)N(C)C[C@H]1[C@@H](c2ccc(-c3ccc(F)cc3)cc2)[C@@H](CO)N1C(C)=O,10.1% (inactive)
